Screening results as filed in PubChem.
IP6K1 inh – IP6K1 kinase inhibition; Q92551; IP6K1 kinase, ADP-Glo luminescence, 2 h; stronger effect = lower value; activity change, % (series mostly up to about 58 µM); 140,000 compounds, 0.81% hits; in the data active means activity change below about -25%; further: on the % scale 0 is the no-effect control and ±100 the full control effect
Target sequence (Q92551 whole entry, looked up): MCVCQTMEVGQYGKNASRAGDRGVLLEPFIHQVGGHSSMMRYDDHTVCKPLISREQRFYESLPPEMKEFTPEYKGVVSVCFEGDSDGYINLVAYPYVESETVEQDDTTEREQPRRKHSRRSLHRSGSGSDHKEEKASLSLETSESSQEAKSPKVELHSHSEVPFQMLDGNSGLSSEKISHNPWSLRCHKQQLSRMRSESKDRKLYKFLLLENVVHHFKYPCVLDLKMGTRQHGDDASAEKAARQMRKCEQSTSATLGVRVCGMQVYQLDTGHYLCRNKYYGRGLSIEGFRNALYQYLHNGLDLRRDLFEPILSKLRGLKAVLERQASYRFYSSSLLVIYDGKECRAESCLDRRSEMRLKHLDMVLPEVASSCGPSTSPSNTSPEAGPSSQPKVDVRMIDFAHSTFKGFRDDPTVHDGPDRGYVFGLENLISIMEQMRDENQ
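ADP-Glo luminescence measures ADP made by human IP6K1 during a 2 h RT reaction with ATP/IP6 (mix at 1.3 mM/130 uM); top library doses 57.5 and 19.1 uM final.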
SNCA expr inh – inhibitors of alpha-synuclein (SNCA) gene expression. AID 1671194. 140,000 compounds, 0.17% hits. Potency, µM (titrated, usually from 57.2 µM), inactives show at the highest dose activity change, negative = inhibition, actives largely listed as inhibitors. HEK-293 SNCA-luciferase knock-in, luminescence, 24 h;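 further: potency means the concentration at half of the fitted maximal effect; plate controls were DMSO cells for no effect and cell-free wells for full effect; nearly all actives have a fitted effect of over 45% in size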
SNCA viab count – counter-screen for SNCA expression inhibitors: cell viability; HEK-293-SNCA-luc viability, GF-AFC fluorescence, 24 h; Potency, µM (top dose mostly 57.1 µM), for the others: at the highest dose activity change, negative = cytotoxicity, usual class: cytotoxic; 150,000 compounds, 0.12% hits; AID 1671193;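 further: potency means the concentration at half of the fitted maximal effect; 0% = DMSO-treated cells and -100% = medium-only wells without cells; nearly all actives have a fitted effect of over 30% in size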
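HEK-293-SNCA-luc cells (1500/well) plated 24 h, then exposed 24 h to a dilution series; GF-AFC added 30 min at 37C, fluorescence 405/540 nm; normalised to medium-only and DMSO wells, Hill fit.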
KDM5B inh – inhibitors of human KDM5B histone demethylase; 220,000 compounds, 2.6% hits; KDM5B demethylase, FDH-coupled NADH fluorescence (FDH is formaldehyde dehydrogenase); Q9UGL1; Potency, µM (top dose mostly 57.7 µM), hits mostly inhibitors; further: potency means the concentration at half of the fitted maximal effect; 0% is about no effect; nearly all actives have a fitted effect of over 70% in size
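Here, H3K4me3 peptide (12.5 µM in substrate mix) is demethylated by KDM5BΔAP, 200 nM final, after 10 min compound exposure. Formaldehyde product is coupled through FDH (0.25 U/mL in mix) to NADH fluorescence; 30-min ΔRFU feeds dose-response curves.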
An asterisk follows results filed as active; i = inactive; ? = inconclusive; nt = not tested or not shown; [ ] = another dose, or the depositor's remark. Shown are actives, neighbours in structure and some others; about 2.9% of the full set was active somewhere. Unless noted, the call rests on the fitted dose curve; in most records, active means well fitted curve in the direction sought with a large enough effect; inconclusive means small, poorly fitted or top-dose-only effect, or another doubt; inactive means no such curve, though single readings can be large; an effect the other way counts as inactive or inconclusive.

SMILES	IP6K1 inh	SNCA expr inh	SNCA viab count	KDM5B inh
CCOc1ccc(C2Cn3nnc(-c4nc(-c5ccccc5)no4)c3CO2)cc1 (centres undefined)	1.9	80.1%	5.8%	28.2µM*
CCCNC(=O)Cc1csc2nc(C)c(-c3cc(C)n(-c4cc(Cl)ccc4C)n3)c(=O)n12	14.6	11.9%	-0.8%	28.2µM*
NC(=O)c1cccc(-c2cc3c(cn2)CN(Cc2ccncc2)CCN3)c1	12.1	7.1%[87.6 µM]	6.2%[87.6 µM]	?
CNC(=O)NCc1cccc(OC)c1	nt	nt	nt	i
COc1ccc(OC)c(NC(=O)c2c(C)oc3ccn(Cc4cccc(F)c4)c(=O)c23)c1	5.8	-11.9%	-15.3%	25.1µM*
COc1ccc(-n2ncc(C(=O)N3CCN(Cc4ccccc4)CC3)c2C2CCN(C(=O)OC(C)(C)C)CC2)cc1	-4.7	?	-22.1%	i
CC(=O)Nc1cccc(C(=O)NCc2nnc3ccc(-c4ccc(C)cc4)nn23)c1	7.5	7.3%	-9.8%	?
COc1ccccc1-c1ccnc(N[C@H]2CO[C@H]3[C@@H]2OC[C@@H]3NC(=O)c2ccccc2)n1	-7.9	-16.3%[87.6 µM]	-1.7%[87.6 µM]	35.5µM*
CCCn1nc(C(=O)OCC#N)c2ccccc2c1=O	nt	nt	nt	i
CC(C)CCC(=O)N1CC[C@@H](NC(=O)c2cccnc2)[C@@H](CO)C1	-5.9	-2.6%	-0.7%	nt
CN(C)CCCNc1nc(-c2ccccc2)nc2ccccc12	nt	nt	nt	i
CN(C)Cc1ccc2c(c1)c(OC(C)(C)C(=O)NC1CC1)nn2Cc1ccccc1	3.6	3.4%[87.6 µM]	-9.6%[87.6 µM]	35.5µM*
O=C(CCS(=O)Cc1cccc2ccccc12)Nc1ccccc1 (centres undefined)	nt	nt	nt	i
Cn1cc2c3c(cccc31)CN(C(=O)CC(C)(C)C)CC2	-2.6	9.7%	16.8%	31.6µM*
Cc1nn2c(c1-c1ccccc1Oc1ccccc1)N(Cc1cccc(O)c1)CCC2	8.7	?	?	?
O=C(Nc1nccs1)c1ccc2c(c1)OCCN(CCC(F)(F)F)C2	-2.8	38.1%[87.6 µM]	-3.3%[87.6 µM]	i
COc1ccc2nc3n(c2c1)[C@@H](CNCc1ccc(C#N)cc1)COC3	-2.6	3.4%[87.6 µM]	-18.3%[87.6 µM]	28.2µM*
CN(C)c1cccc(C(=O)N2CCN(c3cc(-c4ccc(Cl)cc4)[nH]n3)CC2)c1	6.6	3.2%	-22.5%	31.6µM*
COC(=O)CNC(=O)c1cc(-c2cccc(C(F)(F)F)c2)c2nncn2n1	-0.5	13.5%	-11.8%	79.4µM*
CNC(=O)c1ccc2c(c1)NC(C)(CNc1ccccc1)CO2 (centres undefined)	-5.8	5.5%[87.6 µM]	-4.3%[87.6 µM]	?
Cc1ccc(-c2nnc3ccc(N4CCCCC4)nn23)nc1	-3.8	2.0%[87.6 µM]	0.2%[87.6 µM]	31.6µM*
COc1ncccc1-c1cccc(CCOc2cnc3c(ccn3CC(=O)O)c2)c1	-10.9	-16.9%[87.6 µM]	-0.3%[87.6 µM]	39.8µM*
O=C(NC1CC1)c1ccc2nnc(-c3cncc(Cl)c3)n2c1	7.5	-8.0%[87.6 µM]	-0.1%[87.6 µM]	nt
C#CCNC(=O)c1nc(-c2ccccc2OC)c2ccccn12	-21.2	10.7%	-4.9%	100µM*
COc1cc(CNC(=O)c2nc3nc(-c4ccccc4)c(Cl)cc3n2C)cc(OC)c1	13.5	-3.3%[87.6 µM]	-5.3%[87.6 µM]	35.5µM*
SMILES	IP6K1 inh	SNCA expr inh	SNCA viab count	KDM5B inh
CCOc1ccccc1CN1CCC([C@@H]2CNC[C@H]2CO)CC1	18.3	25.1µM*	7.6%[12.5 µM]	i
O=C(c1ccc(F)cc1)N1Cc2[nH]cnc2C[C@H]1c1nc(-c2ccc3c(c2)OCO3)no1	-12.4	?	-10.5%[87.6 µM]	39.8µM*
O=C(NCc1nnc2n1CCC2)c1ccc2nc(-c3ccc(F)cc3)cn2c1	11.0	20.8%	6.4%	31.6µM*
Cc1ccc(-c2cc3c(=O)n(CCNC(=O)c4ccc[nH]c4=O)ccn3n2)cc1C	-9.8	-10.1%	-13.8%	35.5µM*
CC1(C)CC(NC(=S)Nc2cccc(C(F)(F)F)c2)CC(C)(C)N1	nt	nt	nt	i
O=C(NCc1cccs1)c1cc(-c2ccccc2)c2nncn2n1	2.4	-5.5%	-8.0%	nt
O=C(NCc1ccc(F)cc1)c1nc(-c2cccc(C(F)(F)F)c2)c2ccccn12	15.0	-4.8%	12.8%	i
Cc1ccc(F)cc1S(=O)(=O)N[C@@H]1CCN(Cc2ccc(OC(C)C)cc2)C1	-1.0	nt	9.47µM*	nt
O=C1NC2(CCN(Cc3ccc(OC(F)(F)F)cc3)C2)COc2ccccc21 (centres undefined)	5.0	-4.7%	0.6%	22.4µM*
Cc1ccc2cc(CN3C[C@@H](CO)[C@H](c4nc(C)no4)C3)c(=O)[nH]c2c1	-3.7	-4.5%	-8.2%	28.2µM*
O=C1[C@@H]2C[C@@H](CN2Cc2ccc3c(c2)OCO3)Oc2ccccc2N1Cc1ccccn1	4.3	-3.3%[87.6 µM]	-9.9%[87.6 µM]	i
Cc1nc(N2CCC(NC(=O)c3cccc4[nH]ccc34)CC2)cc(C(F)(F)F)n1	-14.8	-9.2%	-14.8%	28.2µM*
COCC1CCN(c2ccc(-c3nc(-c4ccccc4C)no3)cn2)C1 (centres undefined)	18.2	54.1%	6.6%	31.6µM*
CN1Cc2cccn2CC1CNC(=O)c1ccco1 (centres undefined)	-2.5	5.3%	11.1%	28.2µM*
Cc1cc(C(=O)N2CCOC[C@H](Oc3ccc(C(F)(F)F)cn3)C2)n(C)n1	1.1	4.3%[87.6 µM]	3.6%[87.6 µM]	i
CC(=O)Nc1cc(-c2nc3ccccc3o2)ccc1Cl	nt	nt	nt	i
O=C(CCC1CCCCC1)Nc1ccc2ccccc2c1	nt	nt	nt	i
Cn1nccc1-c1ccc2ncn(-c3ccc(F)cc3F)c(=O)c2n1	-5.8	-16.0%[87.6 µM]	-17.4%[87.6 µM]	39.8µM*
O=C(c1ccccc1Cl)N1CCCC(C(=O)N2CCC(N3CCCC3=O)CC2)C1 (centres undefined)	2.3	22.0%	14.0%	nt
COc1ccc(C(=O)c2cnc[nH]2)cc1	nt	nt	nt	i
CCCn1cc(CNC(=O)c2ccc3c(c2)n(CC)c(=O)c2ccnn23)c(C)n1	27.3	16.8%	2.5%	22.4µM*
CC1(COc2ccccc2)COc2ccc(C(=O)NCCc3cnc[nH]3)cc2N1 (centres undefined)	-4.4	?	10.3%[87.6 µM]	35.5µM*
O=C(NCCc1cccc(F)c1)C1CC(=O)N(c2n[nH]c3ccccc23)C1 (centres undefined)	3.8	7.9%	8.0%	22.4µM*
Cc1ccc(-n2nc3c(=O)n(CCCC(=O)NCCc4ccccc4)nc(C)c3c2C)cc1	10.2	21.9%	5.2%	i
O=C(C1CCCCC1)N1Cc2[nH]cnc2C[C@H]1c1nc(-c2ccc3ccccc3c2)no1	2.2	?	?	31.6µM*
COc1ccc(Nc2ccc3cc(S(=O)(=O)N4CCCC4)ccc3n2)cc1Cl	8.2	-15.1%	-16.5%	?
